# Among all 39,000 compounds or so, about 3,300 (8.5%) were called active. Many of the other results were omitted from the sample, so actives are more common in it than they were.
# Test system: HepG2
# Assay: cytotoxicity call (relative viability < 0.9)
# Conditions: 10 µM
row,Compound,cytotoxicity call
1,C[C@@H]1CN([C@@H](C)CO)C(=O)Cc2cc(NC(=O)c3ccncc3)ccc2O[C@@H]1CN(C)Cc1ccc(-c2ccccc2)cc1,inactive
2,C[C@H](CO)N1C[C@H](C)[C@H](CN(C)Cc2ccc(-c3ccccc3)cc2)Oc2ccc(NC(=O)CCCCCC(=O)Nc3ccccc3N)cc2CC1=O,active
3,CC(C)NC(=O)N(C)C[C@@H]1OCc2cnnn2CCCC(=O)N([C@H](C)CO)C[C@@H]1C,inactive
4,C[C@@H]1CN([C@@H](C)CO)C(=O)c2cc(C#Cc3cccc(F)c3)cnc2O[C@@H]1CN(C)Cc1ccccn1,inactive
5,COc1ccc(S(=O)(=O)N(C)C[C@@H]2OCCCC[C@H](C)Oc3ccc(NC(=O)Nc4ccc(C(F)(F)F)cc4)cc3C(=O)N([C@@H](C)CO)C[C@@H]2C)cc1,active
6,CC(C)NC(=O)Nc1ccc2c(c1)C(=O)N([C@@H](C)CO)C[C@H](C)[C@@H](CN(C)Cc1ccc(Cl)c(Cl)c1)OCCCC[C@H](C)O2,inactive
7,COc1ccc(N(C(=O)CCl)[C@@H](C(=O)NCCc2ccccc2)c2ccc(Cl)s2)cc1Cl,active
8,C[C@H](CO)N1C[C@H](C)[C@H](CN(C)Cc2ccc(C(=O)Nc3ccccc3N)cc2)Oc2c(NS(=O)(=O)c3cn(C)cn3)cccc2C1=O,inactive
9,C[C@H]1CN([C@@H](C)CO)C(=O)c2cc(NC(=O)c3ccncc3)ccc2O[C@H]1CN(C)S(=O)(=O)c1ccccc1,inactive
10,COc1c2occc2c(OC)c2c(=O)cc(C)oc12,active
11,C[C@@H]1CN([C@@H](C)CO)C(=O)Cc2cc(NC(=O)Nc3cccc4ccccc34)ccc2O[C@H]1CN(C)C(=O)Nc1ccccc1,inactive
12,C[C@H]1CCCCO[C@@H](CN(C)Cc2ccccc2)[C@@H](C)CN([C@@H](C)CO)C(=O)c2cc(NC(=O)Nc3ccc(F)cc3)ccc2O1,active
13,COc1ccc(NC(=O)Nc2ccc3c(c2)[C@@H]2C[C@@H](CC(=O)NCc4ccccn4)O[C@H](CO)[C@@H]2O3)cc1,inactive
14,CC(C)NCC(O)c1cc(O)cc(O)c1 (stereo unspecified),active
15,COc1cccc(NC(=O)N[C@H]2C=C[C@@H](CC(=O)N3CCN(C)CC3)O[C@H]2CO)c1,inactive
16,C[C@H]1CN([C@@H](C)CO)C(=O)c2cccc(NC(=O)Nc3cccc4ccccc34)c2O[C@@H]1CN(C)C(=O)Nc1ccccc1,inactive
17,O=C(O)CN1C(=O)c2cccc3cccc(c23)C1=O,inactive
18,C[C@@H]1CCCCO[C@H](CN(C)CC2CCCCC2)[C@@H](C)CN([C@H](C)CO)C(=O)c2cc(NC(=O)Cc3ccccc3)ccc2O1,inactive
19,O=C(C[C@H]1CC[C@@H]2[C@H](COC[C@H](O)CN2Cc2cccc(C(F)(F)F)c2)O1)NCCc1ccncc1,inactive
20,Cc1ccc(S(=O)(=O)Nc2ccc3c(c2)C(=O)N([C@@H](C)CO)C[C@H](C)[C@@H](CN(C)Cc2ccc(C(F)(F)F)cc2)OCCCC[C@@H](C)O3)cc1,active
21,Cc1noc(C)c1NC(=O)Nc1ccc2c(c1)C(=O)N([C@H](C)CO)C[C@H](C)[C@@H](CN(C)S(=O)(=O)c1ccccc1)OCCCC[C@@H](C)O2,inactive

row,Compound,cytotoxicity call
1,NCCC[C@H](NC(=O)[C@@H]1CCCN1C(=O)[C@@H]1CSSC[C@H](N)C(=O)N[C@@H](Cc2ccc(O)cc2)C(=O)N[C@@H](Cc2ccccc2)C(=O)N[C@@H](CCC(N)=O)C(=O)N[C@@H](CC(N)=O)C(=O)N1)C(=O)NCC(N)=O,active
2,C[C@@H]1CCCCO[C@@H](CN(C)S(=O)(=O)c2ccc(F)cc2)[C@@H](C)CN([C@H](C)CO)C(=O)c2cc(NC(=O)Nc3ccc4c(c3)OCO4)ccc2O1,inactive
3,Nc1nccs1,inactive
4,CCS(=O)(=O)N1C[C@]2(CCN(CC2)C(=O)Cc2ccccc2)c2c(n(c3cc(ccc23)OC)C)[C@@H]1CO,inactive
5,C[C@@H]1CN([C@@H](C)CO)C(=O)c2cc(NC(=O)Cn3cnnn3)ccc2O[C@H]1CN(C)Cc1ccc2c(c1)OCO2,inactive
6,C[C@H]1CCCCO[C@H](CN(C)C(=O)Nc2ccc(C(F)(F)F)cc2)[C@@H](C)CN([C@@H](C)CO)C(=O)c2cc(NC(=O)Nc3ccccc3)ccc2O1,inactive
7,CCc1ccc(/C=C2\SC(=O)N(CCCCCCNC(=O)c3ccc(Nc4ccc([N+](=O)[O-])c5nonc45)cc3)C2=O)cc1,inactive
8,C[C@H]1CCCCO[C@H](CN(C)S(=O)(=O)c2cccs2)[C@@H](C)CN([C@@H](C)CO)C(=O)c2cc(NC(=O)Nc3ccc(F)cc3)ccc2O1,inactive
9,C[C@@H]1CCCCO[C@H](CN(C)CC2CCCCC2)[C@H](C)CN([C@H](C)CO)C(=O)c2cc(NC(=O)Nc3ccc(F)cc3)ccc2O1,active
10,C[C@H](CO)N1C[C@H](C)[C@H](CN(C)C(=O)C2CCCCC2)OCCCC[C@H](C)Oc2ccc(NC(=O)c3ccccc3)cc2C1=O,inactive
11,C[C@H](CO)N1C[C@H](C)[C@@H](CN(C)Cc2ccc(Cl)c(Cl)c2)Oc2ccc(NC(=O)Nc3ccccc3)cc2C1=O,inactive
12,COC(=O)C[C@H]1O[C@]2(C(=O)N(Cc3ccccc3)c3ccc(I)cc32)[C@@H](C)[C@@H]1[Si](C)(C)c1ccc(OC)cc1,inactive
13,CN1CCN(C(=O)C[C@@H]2CC[C@H]3[C@H](COc4ccc(NC(=O)c5cscn5)cc4C(=O)N3C)O2)CC1,inactive
14,COc1ccc(CCNC(=O)[C@@H]2c3ccccc3C(=O)N(CC34CC5CC(CC(C5)C3)C4)[C@H]2c2ccc(CO)cc2)cc1,inactive
15,C[C@H](CO)N1C[C@H](C)[C@@H](CN(C)Cc2ccc(-c3ccccc3)cc2)Oc2ccc(NC(=O)CCC(F)(F)F)cc2CC1=O,inactive
16,C[C@@H]1CN([C@H](C)CO)C(=O)c2cccc(NC(=O)c3cnccn3)c2O[C@@H]1CN(C)Cc1ccc2c(c1)OCO2,inactive
17,O=C(O[C@@H]1Cc2c(O)cc(O)cc2O[C@@H]1c1cc(O)c(O)c2c(=O)c(O)cc([C@H]3Oc4cc(O)cc(O)c4C[C@H]3O)c-2c1)c1cc(O)c(O)c(O)c1,active
18,CN(C)CCCNC(=O)C[C@@H]1C=C[C@H](NS(=O)(=O)c2ccccc2)[C@@H](CO)O1,inactive
19,C[C@@H]1CCCCO[C@H](CN(C)C(=O)Cc2ccccc2)[C@@H](C)CN([C@H](C)CO)C(=O)c2cc(NS(=O)(=O)c3ccc(Cl)cc3)ccc2O1,inactive
20,Cc1noc(C)c1S(=O)(=O)N(C)C[C@@H]1Oc2ccc(NC(=O)NC3CCCCC3)cc2CC(=O)N([C@@H](C)CO)C[C@H]1C,inactive
